Unmarked numbers belong to inactive results. Inconclusive results are not listed. Entries that show only a call come without a potency. Activity calls are given as the source filed them. Unless noted, calls come from the whole dose curve; as a rule, active = well fitted curve in the direction sought with a large enough effect; inconclusive = small, poorly fitted or top-dose-only effect, or another doubt; inactive = no such curve, though single readings can be large; an effect the other way counts as inactive or inconclusive.
Legend:
[1] = biological target: Transient receptor potential cation channel subfamily V member 1 (Homo sapiens) (UniProt Q8NER1); assay: HTS Assay for Compounds that Act as Enhancers of the Vanilloid Receptor 1 (AID 488979)
Sequence of Transient receptor potential cation channel subfamily V member 1 (Homo sapiens) (Q8NER1 whole entry, looked up): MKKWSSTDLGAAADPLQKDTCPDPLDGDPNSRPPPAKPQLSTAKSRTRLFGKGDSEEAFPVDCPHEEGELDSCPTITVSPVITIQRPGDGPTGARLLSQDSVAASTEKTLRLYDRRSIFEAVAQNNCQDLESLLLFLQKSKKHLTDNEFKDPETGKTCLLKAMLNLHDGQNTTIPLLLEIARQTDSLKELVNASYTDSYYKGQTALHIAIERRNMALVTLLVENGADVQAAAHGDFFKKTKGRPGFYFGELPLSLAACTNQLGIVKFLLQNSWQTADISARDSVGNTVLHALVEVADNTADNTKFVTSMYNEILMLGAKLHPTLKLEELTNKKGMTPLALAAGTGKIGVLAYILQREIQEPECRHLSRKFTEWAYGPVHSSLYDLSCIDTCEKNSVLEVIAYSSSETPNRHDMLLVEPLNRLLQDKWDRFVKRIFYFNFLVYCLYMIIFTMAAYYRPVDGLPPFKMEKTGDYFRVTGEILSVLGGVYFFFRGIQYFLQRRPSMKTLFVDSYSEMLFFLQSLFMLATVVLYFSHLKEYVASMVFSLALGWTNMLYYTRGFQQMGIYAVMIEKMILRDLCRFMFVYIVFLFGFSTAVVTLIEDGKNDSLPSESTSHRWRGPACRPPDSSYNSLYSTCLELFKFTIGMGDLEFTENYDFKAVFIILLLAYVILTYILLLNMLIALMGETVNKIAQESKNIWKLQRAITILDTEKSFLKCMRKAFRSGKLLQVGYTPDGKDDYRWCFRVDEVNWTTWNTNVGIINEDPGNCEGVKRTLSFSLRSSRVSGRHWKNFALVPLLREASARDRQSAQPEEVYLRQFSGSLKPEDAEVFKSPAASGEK
Outline: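 Calcium influx kinetics via Fluo-8 (480/520 nm) in TRPV1-expressing cells, 2000/well cultured overnight at 35.5C. Compound-alone read 3 min (agonist phase), followed by EC20 capsaicin challenge for 2 min (enhancer phase).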

[2] = biological target: Thyrotropin receptor (Homo sapiens) (UniProt P16473); assay: qHTS Assay for Antagonists of the Thyroid Stimulating Hormone Receptor (AID 488980); note: series mostly up to about 58 µM
Sequence of Thyrotropin receptor (Homo sapiens) (P16473 whole entry, looked up): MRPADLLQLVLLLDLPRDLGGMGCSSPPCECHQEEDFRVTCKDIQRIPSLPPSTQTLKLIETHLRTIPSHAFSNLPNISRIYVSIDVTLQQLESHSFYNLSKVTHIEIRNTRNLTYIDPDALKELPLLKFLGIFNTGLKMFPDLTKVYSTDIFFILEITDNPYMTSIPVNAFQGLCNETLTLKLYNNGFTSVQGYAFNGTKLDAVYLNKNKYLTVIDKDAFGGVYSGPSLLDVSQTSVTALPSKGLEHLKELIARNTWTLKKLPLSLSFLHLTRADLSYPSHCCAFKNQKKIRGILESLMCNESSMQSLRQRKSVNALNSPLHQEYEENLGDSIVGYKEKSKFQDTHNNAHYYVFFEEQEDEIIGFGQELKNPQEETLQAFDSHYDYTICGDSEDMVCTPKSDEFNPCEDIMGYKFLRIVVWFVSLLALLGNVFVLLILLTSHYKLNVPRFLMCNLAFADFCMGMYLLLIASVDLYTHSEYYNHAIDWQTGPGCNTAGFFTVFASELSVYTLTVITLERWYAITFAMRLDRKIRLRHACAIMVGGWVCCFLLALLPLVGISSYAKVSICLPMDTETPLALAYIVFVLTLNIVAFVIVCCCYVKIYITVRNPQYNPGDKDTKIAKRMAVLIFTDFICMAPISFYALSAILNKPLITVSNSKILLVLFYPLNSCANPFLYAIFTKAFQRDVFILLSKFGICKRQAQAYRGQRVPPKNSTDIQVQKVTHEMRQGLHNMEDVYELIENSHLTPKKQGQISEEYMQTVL
Outline: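 TSHR-transfected HEK293 cells (2000/well) in HEPES-buffered HBSS with 70 uM RO 20-1724 were stimulated with 4 nM TSH (EC80, final) in the presence of compound. cAMP was measured by HTRF competition after lysis and 30 min at RT.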

[3] = biological target: D(1A) dopamine receptor (Homo sapiens) (UniProt P21728); assay: HTS Assay for Allosteric Agonists of the Human D1 Dopamine Receptor: Primary Screen for Potentiators (AID 488982); note: potency is the fitted concentration of half-maximal effect
Sequence of D(1A) dopamine receptor (Homo sapiens) (P21728 whole entry, looked up): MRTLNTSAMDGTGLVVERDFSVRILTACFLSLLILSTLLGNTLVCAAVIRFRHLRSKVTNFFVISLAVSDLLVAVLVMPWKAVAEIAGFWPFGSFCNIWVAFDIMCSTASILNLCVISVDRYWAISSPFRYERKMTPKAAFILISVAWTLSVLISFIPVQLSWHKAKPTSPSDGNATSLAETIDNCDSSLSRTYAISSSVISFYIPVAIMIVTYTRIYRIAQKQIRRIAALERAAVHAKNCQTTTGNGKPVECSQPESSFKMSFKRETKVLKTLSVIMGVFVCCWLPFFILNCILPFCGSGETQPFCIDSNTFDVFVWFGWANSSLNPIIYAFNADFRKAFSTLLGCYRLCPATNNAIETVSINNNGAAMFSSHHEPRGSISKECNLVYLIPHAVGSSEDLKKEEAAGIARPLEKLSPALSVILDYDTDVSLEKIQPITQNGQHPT
Outline: (§1)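 Calcium flux in an inducible, force-coupled HEK293 Trex D1 line (overnight at 30 C): agonist mode is the 180 s kinetic read after compound; potentiator mode is the following 180 s read after dopamine at EC20.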

[4] = biological target: D(1A) dopamine receptor (Homo sapiens) (UniProt P21728); assay: HTS Assay for Allosteric Agonists of the Human D1 Dopamine Receptor: Primary Screen for Antagonists (AID 488983);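 note: calcium flux response to an EC80 dopamine challenge measured with no-wash dye; nearly all actives have a fitted effect of over 65% in size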; note: potency is the fitted concentration of half-maximal effect
Outline: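 Kinetic fluorescence at 1 cycle/sec tracked intracellular calcium in force-coupled, tetracycline-inducible HEK293 T-REx D1 cells. Loss of response to an EC80 dopamine dose, given 180 s after compound, marked antagonists.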

[5] = Validation screen for small molecules that induce genotoxicity in human embryonic kidney (HEK293T) cells expressing luciferase-tagged ELG1 (AID 493106)
Outline: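 Cells were dispensed at 2,000 per well, then 23 nL compound or DMSO was pinned in. After 16 hr at 37 °C and 5% CO2, ONE-Glo reagent was added. Luciferase activity was measured following 30 min at room temperature.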

[6] = biological target: ATPase family AAA domain-containing protein 5 (Homo sapiens) (UniProt Q96QE3); assay: Validation screen for small molecules that inhibit ELG1-dependent DNA repair in human embryonic kidney (HEK293T) cells expressing luciferase-tagged ELG1 (AID 493107); note: nearly all actives have a fitted effect of over 70% in size; note: potency is the fitted concentration of half-maximal effect
Sequence of ATPase family AAA domain-containing protein 5 (Homo sapiens) (Q96QE3 whole entry, looked up, the tested form may be a part): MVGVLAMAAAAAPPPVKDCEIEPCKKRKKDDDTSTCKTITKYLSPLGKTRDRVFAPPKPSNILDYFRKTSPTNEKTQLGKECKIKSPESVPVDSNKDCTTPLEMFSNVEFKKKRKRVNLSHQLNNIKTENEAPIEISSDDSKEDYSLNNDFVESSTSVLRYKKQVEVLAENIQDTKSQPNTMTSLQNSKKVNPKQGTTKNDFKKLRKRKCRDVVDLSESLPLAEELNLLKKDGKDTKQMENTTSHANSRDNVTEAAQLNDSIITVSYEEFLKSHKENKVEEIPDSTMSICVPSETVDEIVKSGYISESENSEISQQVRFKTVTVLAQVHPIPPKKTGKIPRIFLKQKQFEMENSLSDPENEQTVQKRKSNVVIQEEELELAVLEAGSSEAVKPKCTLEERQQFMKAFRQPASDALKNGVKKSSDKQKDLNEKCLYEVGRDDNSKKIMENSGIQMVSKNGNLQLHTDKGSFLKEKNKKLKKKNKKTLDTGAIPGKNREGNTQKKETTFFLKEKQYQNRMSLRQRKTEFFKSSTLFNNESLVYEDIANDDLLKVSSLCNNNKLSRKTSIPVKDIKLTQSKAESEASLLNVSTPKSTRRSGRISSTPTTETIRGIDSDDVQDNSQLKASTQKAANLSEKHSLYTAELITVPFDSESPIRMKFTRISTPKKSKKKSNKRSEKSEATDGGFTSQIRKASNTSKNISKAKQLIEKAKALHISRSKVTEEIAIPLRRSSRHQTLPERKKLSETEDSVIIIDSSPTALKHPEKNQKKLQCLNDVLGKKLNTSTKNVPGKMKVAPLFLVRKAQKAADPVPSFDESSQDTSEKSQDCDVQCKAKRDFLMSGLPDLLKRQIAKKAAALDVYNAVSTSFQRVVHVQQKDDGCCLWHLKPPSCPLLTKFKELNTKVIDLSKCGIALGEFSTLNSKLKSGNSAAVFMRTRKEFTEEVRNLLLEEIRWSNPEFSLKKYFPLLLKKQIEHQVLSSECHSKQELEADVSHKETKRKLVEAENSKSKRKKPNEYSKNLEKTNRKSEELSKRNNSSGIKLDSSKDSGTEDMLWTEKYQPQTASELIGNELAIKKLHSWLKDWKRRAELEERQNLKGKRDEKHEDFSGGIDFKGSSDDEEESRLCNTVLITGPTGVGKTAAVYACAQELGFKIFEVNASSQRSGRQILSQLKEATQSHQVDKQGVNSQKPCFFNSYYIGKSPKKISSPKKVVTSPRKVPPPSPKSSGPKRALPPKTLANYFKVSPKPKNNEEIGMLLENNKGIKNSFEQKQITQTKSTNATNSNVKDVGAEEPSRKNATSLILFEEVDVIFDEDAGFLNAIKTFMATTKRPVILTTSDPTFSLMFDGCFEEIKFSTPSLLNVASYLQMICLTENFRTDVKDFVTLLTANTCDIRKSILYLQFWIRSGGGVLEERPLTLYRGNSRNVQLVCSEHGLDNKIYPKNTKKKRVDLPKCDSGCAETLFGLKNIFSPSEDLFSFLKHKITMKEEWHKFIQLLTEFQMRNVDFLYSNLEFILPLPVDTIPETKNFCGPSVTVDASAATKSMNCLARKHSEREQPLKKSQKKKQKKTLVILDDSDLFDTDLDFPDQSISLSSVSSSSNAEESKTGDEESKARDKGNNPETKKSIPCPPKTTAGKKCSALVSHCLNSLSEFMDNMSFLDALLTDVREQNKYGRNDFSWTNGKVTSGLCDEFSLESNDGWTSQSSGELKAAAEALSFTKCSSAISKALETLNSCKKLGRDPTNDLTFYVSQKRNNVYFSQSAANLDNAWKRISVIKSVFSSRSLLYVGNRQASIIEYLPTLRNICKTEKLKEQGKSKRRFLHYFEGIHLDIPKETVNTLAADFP
Outline: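 Cells are dispensed in 1536-well format, then 5-fluorouridine and compound are pinned in. After a 16 hr incubation at 37 °C and 5% CO2, ONE-Glo is added and luciferase measured on a CCD imager.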

[7] = biological target: Thyrotropin-releasing hormone receptor (Homo sapiens) (UniProt P34981); assay: qHTS for Small Molecule Agonists and Allosteric Enhancers of Human TRH Receptor: Validation Screen for Agonists (AID 493127;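 active = calcium activation more than 3 SD above the typical response in the agonist read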;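 note: intracellular calcium rise by fluo-8 fluorescence before TRH EC20 addition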); details: TRH receptor agonist cell assay; at 2 µM; active compounds read high
Sequence of Thyrotropin-releasing hormone receptor (Homo sapiens) (P34981 whole entry, looked up): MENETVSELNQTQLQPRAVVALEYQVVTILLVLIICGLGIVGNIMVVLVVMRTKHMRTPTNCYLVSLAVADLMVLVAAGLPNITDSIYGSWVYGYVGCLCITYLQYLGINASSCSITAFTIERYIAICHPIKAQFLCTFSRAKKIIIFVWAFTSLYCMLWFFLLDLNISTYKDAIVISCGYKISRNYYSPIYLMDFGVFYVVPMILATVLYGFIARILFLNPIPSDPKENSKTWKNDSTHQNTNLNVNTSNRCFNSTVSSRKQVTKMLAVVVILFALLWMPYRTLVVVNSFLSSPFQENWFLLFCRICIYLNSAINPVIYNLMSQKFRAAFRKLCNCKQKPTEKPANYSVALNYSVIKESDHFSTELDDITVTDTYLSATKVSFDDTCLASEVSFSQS
Outline: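 Compounds are added by online pintool to dye-loaded TRHR cells while fluorescence is recorded every second. A rise in calcium signal during the agonist read marks activation; a later 10 nM TRH addition (EC20) serves the separate enhancer mode.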

[8] = biological target: D(1A) dopamine receptor (Homo sapiens) (UniProt P21728); assay: HTS Assay for Allosteric Agonists of the Human D1 Dopamine Receptor: Primary Screen for Agonists (AID 488981)
Outline: as §1

SMILES | outcome [1] | outcome [2] | Potency [3] | Potency [4] | Potency [5] | Potency [6] | activation [7] | Potency [8]
Cn1c(=O)[nH]c2ncn(C)c2c1=O | inactive | inactive | inactive | inactive | inactive | inactive | 0.188% | 
C=C1C(=O)O[C@@H]2[C@H]3O[C@]3(C)CCC=C(C)CC[C@@H]12 | inactive | inactive | inactive | inactive | inactive | 25.9 µM (active) | -0.125% | 
NC1(C(=O)O)CCc2cc(C(=O)O)ccc21 (centres undefined) | inactive | inactive | inactive | inactive | inactive | inactive | 1.19% | 
Cn1c(=O)c2[nH]c(C3CCCC3)nc2n(C)c1=O | inactive | inactive | inactive | inactive | inactive | inactive | 0.125% | 
CN1CCN(c2nc3cc(C(F)(F)F)ccc3n3cccc23)CC1 | inactive | inactive | inactive |  | inactive |  | 1.06% | inactive
CCCCCCCCCCC/C=C\C(C)(C)/C=C\CCCC(=O)O | inactive | inactive |  | inactive | inactive | inactive | 0.562% | inactive
NC(=Nc1ccccc1)NC(=O)c1nc(Cl)c(N)nc1N | inactive | inactive | inactive | 12.6 µM (active) |  |  | 0.312% | inactive
O=c1ccn([C@@H]2O[C@H](COP(=O)(O)OP(=O)(O)O)[C@@H](O)[C@H]2O)c(=O)[nH]1 | inactive | inactive |  | inactive | inactive |  | 0.188% | inactive
N[C@@H](CCCC(=O)O)C(=O)O | inactive | inactive | inactive | inactive | inactive | inactive | 0.75% | 
CCCCCCC/C=C\CCCCCCCCC(=O)O | inactive | inactive |  | inactive | inactive |  | 1.5% | inactive
COc1ccc(NC(=O)c2ccc(-c3ccc(-c4noc(C)n4)cc3C)cc2)cc1N1CCN(C)CC1 | inactive | inactive | inactive | 20 µM (active) | inactive | 20.6 µM (active) | 2.25% | 
NC(N)=[N+]1CCc2ccccc2C1 | inactive | inactive |  | inactive | inactive | inactive | -0.125% | inactive
CCCOC(=O)c1c(-c2ccccc2)nc(CC)c(C(=O)SCC)c1CCC | inactive | inactive | 2.91 µM (active) |  | inactive |  | 1.31% | inactive
CC(=O)[C@H]1CCC2C3CC=C4C[C@@H](OS(=O)(=O)O)CC[C@]4(C)C3CC[C@@]21C (some centres undefined) | inactive | inactive | inactive | inactive | inactive | inactive | -0.125% | 
NC(N)=NC(N)=Nc1ccccc1 | inactive | inactive | inactive | inactive | inactive | inactive | 0.75% | 
Cn1c(=O)c2[nH]c(-c3ccc(S(=O)(=O)O)cc3)nc2n(C)c1=O | inactive | inactive |  | inactive | inactive | inactive | 0.938% | inactive
O=C1C2C=CC=CC2=NC(=S)N1CCN1CCC(=C(c2ccc(F)cc2)c2ccc(F)cc2)CC1 (centres undefined) | inactive | inactive | inactive |  | inactive | inactive | -4.38% | inactive
CCCn1c(=O)c2c(ncn2C)n(CCC)c1=O | inactive | inactive |  | inactive | inactive | inactive | 0.5% | inactive
CCC(=O)N1CCN(C(=O)c2ccccc2)CC1 | inactive | inactive | inactive | inactive | inactive | inactive | 1.38% | 
NC(Cc1cccc(-c2ccccc2CP(=O)(O)O)c1)C(=O)O (centres undefined) | inactive | inactive |  | inactive | inactive |  | 1.31% | inactive
O=c1[nH]c2ccccc2c2ccccc12 | inactive | inactive | inactive | inactive | inactive | inactive | -4.5% | 
Cc1nc(N=Nc2cc(S(=O)(=O)O)c3cc([N+](=O)[O-])cc(S(=O)(=O)O)c3c2)c(COP(=O)(O)O)c(C=O)c1O | inactive | inactive | inactive | inactive | inactive | inactive | 0.25% | 
NOCC(=O)O | inactive | inactive |  | inactive | inactive |  | 0.25% | inactive
N[C@@H](CCC(=O)N[C@H](CSN=O)C(=O)NCC(=O)O)C(=O)O | inactive | inactive | inactive | inactive | inactive | inactive | 1.31% | 
N#C/C(=C\c1ccc(O)c(O)c1)C(=O)NCCCNC(=O)/C(C#N)=C/c1ccc(O)c(O)c1 | inactive | inactive |  | inactive | inactive |  | -0.0625% | inactive
CCN(c1nc(N)c(C(=O)N=C(N)N)nc1Cl)C(C)C | inactive | inactive | inactive |  | inactive | inactive | 2.31% | inactive
